# Test results taken from PubChem BioAssay (NCATS).
# Inconclusive results are not listed. Activity calls are given as the source filed them. Unless noted, the call rests on the fitted dose curve; in most records, active means well fitted curve in the direction sought with a large enough effect; inconclusive means small, poorly fitted or top-dose-only effect, or another doubt; inactive means no such curve, though single readings can be large; an effect the other way counts as inactive or inconclusive.
# Assays:
# [1] = AP1 Signaling Pathway (AID 357; active means well fitted curve in either direction with a large enough effect, not every such curve was filed as active; further: on the % scale 0 is the no-effect control and ±100 the full control effect); conditions: ME-180 AP-1-bla reporter, EGF-induced, beta-lactamase ratio, 5 h; at 7.69 µM (top of the series) unless noted
# Method in brief: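 AP-1-bla ME-180 cells with beta-lactamase reporter under AP-1 response element, stimulated with EC50 EGF; compounds titrated, 5 hours at 37 degrees Celsius. CCF4 read at 460/530 nm ratio; positive and negative modulators judged by AC50.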
# [2] = target: Cytochrome P450 1A2 (Homo sapiens) (UniProt P05177); assay: p450-cyp1a2 (AID 410; calls by dose curve; further: potency means the concentration at half of the fitted maximal effect)
# Chain of Cytochrome P450 1A2 (Homo sapiens) (P05177 whole entry, looked up): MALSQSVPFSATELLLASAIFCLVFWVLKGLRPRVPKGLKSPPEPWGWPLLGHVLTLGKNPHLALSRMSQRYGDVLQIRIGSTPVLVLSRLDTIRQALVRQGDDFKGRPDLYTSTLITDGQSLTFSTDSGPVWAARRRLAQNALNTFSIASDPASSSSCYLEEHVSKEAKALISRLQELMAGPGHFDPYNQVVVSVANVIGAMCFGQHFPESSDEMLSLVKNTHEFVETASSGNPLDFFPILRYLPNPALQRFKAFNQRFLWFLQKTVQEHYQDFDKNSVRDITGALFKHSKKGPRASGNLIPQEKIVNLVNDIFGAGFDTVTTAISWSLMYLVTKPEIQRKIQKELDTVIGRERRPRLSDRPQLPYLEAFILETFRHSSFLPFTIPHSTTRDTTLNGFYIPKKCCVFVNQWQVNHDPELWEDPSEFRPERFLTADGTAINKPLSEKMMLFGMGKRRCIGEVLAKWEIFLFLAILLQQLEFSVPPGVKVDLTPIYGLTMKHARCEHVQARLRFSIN
# Method in brief: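 Inhibition was calculated relative to 57 uM furafylline (full inhibition). The reaction used human CYP1A2 at 20nM with Luciferin-ME at its Km, 100uM, driven by an NADPH-regenerating system for 60 min at room temperature.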
# [3] = Stat Signaling Pathway (AID 446; active means well fitted curve in either direction with a large enough effect, not every such curve was filed as active;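 further: ME-180 cervical cancer cells given 40 pM IL-6 alongside compound; SIE-controlled beta-lactamase reporter measured as 460/530 nm FRET emission ratio; on the % scale 0 is the no-effect control and ±100 the full control effect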); conditions: ME-180 (cervical carcinoma) SIE beta-lactamase reporter, IL-6 stimulated, 5 h; at 7.69 µM (top of the series) unless noted
# Method in brief: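 IL-6/STAT signaling read in ME-180 cells via an SIE beta-lactamase reporter. Stimulus was 40 pM IL-6 (its AC50) for 5 hrs, so both activation and inhibition register.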
# [4] = target: Glucocorticoid receptor (Homo sapiens) (UniProt P04150); assay: GR-GFP Redistribution (AID 450;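 active means compounds whose dose series gives a full or clear partial fitted curve of increased nuclear translocation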; further: potency means the concentration at half of the fitted maximal effect); conditions: U2OS GR-GFP nuclear translocation, laser cytometry, 2 h
# [5] = target: Glucocorticoid receptor (Homo sapiens) (UniProt P04150); assay: GR-EFC Redistribution (AID 451; calls by dose curve; further: potency means the concentration at half of the fitted maximal effect); conditions: CHO-K1 GR-EFC translocation, beta-gal luminescence, 2 h
# Method in brief: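 CHO-K1 cells expressing nuclear EA and GR-ED fragments of b-gal; compounds titrated up to 46 uM final, 2 h at 37 C. GR nuclear translocation read as complemented b-gal luminescence after 1 h RT detection.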
# [6] = target: Cytochrome P450 3A4 (Homo sapiens) (UniProt P08684); assay: qHTS Assay for Activators of Cytochrome P450 3A4 (AID 885); further: nearly all actives have a fitted effect of over 65% in size
# Chain of Cytochrome P450 3A4 (Homo sapiens) (P08684 whole entry, looked up): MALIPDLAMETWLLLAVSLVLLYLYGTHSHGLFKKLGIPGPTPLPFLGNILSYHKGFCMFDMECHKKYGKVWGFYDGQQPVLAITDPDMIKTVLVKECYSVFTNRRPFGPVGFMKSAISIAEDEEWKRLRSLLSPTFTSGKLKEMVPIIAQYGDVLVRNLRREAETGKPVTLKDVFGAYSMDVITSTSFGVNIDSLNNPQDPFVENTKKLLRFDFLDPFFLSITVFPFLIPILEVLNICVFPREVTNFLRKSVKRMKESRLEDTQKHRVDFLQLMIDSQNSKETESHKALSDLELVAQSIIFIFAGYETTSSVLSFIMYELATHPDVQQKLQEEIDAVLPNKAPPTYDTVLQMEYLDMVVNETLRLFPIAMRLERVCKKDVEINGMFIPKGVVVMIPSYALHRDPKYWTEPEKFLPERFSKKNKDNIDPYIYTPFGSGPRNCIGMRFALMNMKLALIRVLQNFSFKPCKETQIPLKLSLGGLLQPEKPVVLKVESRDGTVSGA
# Method in brief: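 Quantitative HTS format: compounds preincubated with 20nM human CYP3A4 and Luciferin-PPXE substrate at KM, reaction started by NADPH regeneration, stopped after 60 min, luciferase luminescence read 20 min later.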
# [7] = qHTS Assay for Lipid Storage Modulators (AID 1519; calls by dose curve; further: potency means the concentration at half of the fitted maximal effect); conditions: Drosophila S3 cells, BODIPY lipid droplet/cell ratio, laser cytometry, cells loaded with oleic acid; for activity change, negative = inhibition: at 57.5 µM (top of the series)
# Method in brief: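 Cells seeded at 5,000 per well were treated with compounds over a concentration series and loaded with oleic acid (400 uM, as added). Lipid droplet fluorescence (488 nm excitation, 500-530 nm channel) was read by laser-scanning cytometry and normalized to 20 uM Triacsin C.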
# [8] = target: Cytochrome P450 3A4 (Homo sapiens) (UniProt P08684); assay: qHTS Assay for Inhibitors and Substrates of Cytochrome P450 3A4 (AID 884); further: potency means the concentration at half of the fitted maximal effect; nearly all actives have a fitted effect of over 50% in size
# Method in brief: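 20 nM human CYP3A4 with 25 uM Luciferin-PPXE (at KM) in 200 mM KPO4, preincubated 10 min with compound; NADPH regeneration started a 60 min RT reaction. Luciferin detected by luminescence, normalized to 57 uM ketoconazole as full inhibition.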
# [9] = Confirmation and Secondary Assay for Modulators of Hemoglobin Beta Chain Splicing at IVS2 654 locus (AID 910);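 further: HeLa cells stably carrying EGFP split by mutant beta-globin IVS2-654 intron; % of control where 0% means no effect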
# Method in brief: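 HeLa cells stably expressing EGFP interrupted by β-globin IVS2-654 intron, seeded overnight in Opti-MEM/2% FCS, then treated 2 days at 37 °C. Restored splicing read as total peak GFP intensity per well by laser scanning cytometry (488 nm excitation, 500–520 nm emission); 500 nM antisense PNA as control.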
# [10] = target: Rap guanine nucleotide exchange factor 3 (Homo sapiens) (UniProt O95398); assay: Confirmatory qHTS for agonist of cAMP-regulated guanine nucleotide exchange factor 3 (EPAC1) (AID 1645881);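 further: EPAC1 catalysed release of BODIPY-GDP from Rap1B seen as fluorescence loss; 100% = effect of cAMP agonist control; nearly all actives have a fitted effect of over 75% in size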
# Chain of Rap guanine nucleotide exchange factor 3 (Homo sapiens) (O95398 whole entry, looked up): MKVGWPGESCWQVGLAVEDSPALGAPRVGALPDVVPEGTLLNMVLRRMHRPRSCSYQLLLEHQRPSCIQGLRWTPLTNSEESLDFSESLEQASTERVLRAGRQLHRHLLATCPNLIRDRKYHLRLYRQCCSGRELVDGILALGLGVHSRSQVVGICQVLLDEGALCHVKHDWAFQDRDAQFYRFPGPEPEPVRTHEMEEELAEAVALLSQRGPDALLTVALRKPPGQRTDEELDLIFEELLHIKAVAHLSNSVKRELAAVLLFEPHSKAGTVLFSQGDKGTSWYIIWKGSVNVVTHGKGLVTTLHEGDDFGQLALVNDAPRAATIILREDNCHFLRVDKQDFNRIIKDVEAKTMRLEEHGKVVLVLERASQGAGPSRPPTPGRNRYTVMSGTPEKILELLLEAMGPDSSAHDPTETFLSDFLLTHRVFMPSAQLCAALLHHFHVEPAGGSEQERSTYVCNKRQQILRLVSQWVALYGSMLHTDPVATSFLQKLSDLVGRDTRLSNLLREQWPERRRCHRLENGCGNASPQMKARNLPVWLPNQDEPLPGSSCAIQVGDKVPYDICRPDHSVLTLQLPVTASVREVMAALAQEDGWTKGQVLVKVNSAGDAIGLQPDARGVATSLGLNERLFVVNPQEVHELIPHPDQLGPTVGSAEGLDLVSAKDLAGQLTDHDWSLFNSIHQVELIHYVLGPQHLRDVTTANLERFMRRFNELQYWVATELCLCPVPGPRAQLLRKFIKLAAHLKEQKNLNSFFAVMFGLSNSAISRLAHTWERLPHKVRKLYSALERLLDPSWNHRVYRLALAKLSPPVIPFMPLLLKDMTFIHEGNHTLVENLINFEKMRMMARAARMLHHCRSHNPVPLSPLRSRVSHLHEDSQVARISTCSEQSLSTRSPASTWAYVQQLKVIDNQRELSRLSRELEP
# [11] = Confirmation and Secondary Assay for Modulators of Hemoglobin Beta Chain Splicing at IVS2 705 locus (AID 930);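 further: HeLa cells stably expressing the EGFP-705 splicing reporter; GFP fluorescence per well restored by corrected splicing of the IVS2-705 intron in EGFP; % of control where 0% means no effect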
# Method in brief: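 Fluorescence gain (488 nm laser, 500-520 nm PMT) reflects restored correct splicing of a mutant IVS2-705 intron inside EGFP in stably transfected HeLa cells after 2-day compound treatment.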
# [12] = target: Ubiquitin carboxyl-terminal hydrolase 1 (Homo sapiens) (UniProt O94782); assay: Inhibitors of USP1/UAF1: Pilot qHTS (AID 504865);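 further: rhodamine fluorescence freed from ubiquitin-rhodamine substrate followed over time; top concentration of the series differs between compounds; on the % scale 0 is the no-effect control and ±100 the full control effect; nearly all actives have a fitted effect of over 35% in size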
# Chain of Ubiquitin carboxyl-terminal hydrolase 1 (Homo sapiens) (O94782 whole entry, looked up): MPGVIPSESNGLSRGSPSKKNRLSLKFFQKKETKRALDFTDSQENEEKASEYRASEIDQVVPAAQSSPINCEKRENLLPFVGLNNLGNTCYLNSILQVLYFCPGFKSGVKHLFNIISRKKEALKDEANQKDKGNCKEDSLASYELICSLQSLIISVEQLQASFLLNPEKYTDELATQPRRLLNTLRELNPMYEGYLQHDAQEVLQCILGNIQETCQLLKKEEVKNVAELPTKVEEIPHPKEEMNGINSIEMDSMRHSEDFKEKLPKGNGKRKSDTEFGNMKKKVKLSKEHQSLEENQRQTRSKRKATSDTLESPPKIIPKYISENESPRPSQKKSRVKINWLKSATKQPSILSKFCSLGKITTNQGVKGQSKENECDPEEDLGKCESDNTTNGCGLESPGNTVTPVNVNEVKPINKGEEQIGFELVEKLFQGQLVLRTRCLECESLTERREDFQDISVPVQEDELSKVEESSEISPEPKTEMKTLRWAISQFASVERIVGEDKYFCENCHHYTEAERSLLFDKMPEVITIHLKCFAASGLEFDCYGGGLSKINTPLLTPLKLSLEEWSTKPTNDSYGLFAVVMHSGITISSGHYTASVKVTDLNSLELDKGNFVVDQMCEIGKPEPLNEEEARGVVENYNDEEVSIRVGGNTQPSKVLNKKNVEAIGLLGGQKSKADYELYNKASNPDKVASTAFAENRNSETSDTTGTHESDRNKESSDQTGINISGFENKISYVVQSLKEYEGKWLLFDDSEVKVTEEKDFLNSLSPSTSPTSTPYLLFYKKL
# Method in brief: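 Enzyme-free wells gave the negative control, while test wells held 1nM USP1/UAF1 preincubated with compound for 15 min at room temperature. Ub-Rho at 150nM final started the reaction, and fluorescence at 480/540 nm was recorded kinetically.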
# [13] = target: Lysosomal acid glucosylceramidase (Homo sapiens) (UniProt P04062); assay: Glucocerebrosidase-p2 (AID 348; in the data active means potency below about 10 µM; further: potency means the concentration at half of the fitted maximal effect); conditions: purified GBA, blue fluorogenic substrate, 40 min
# Chain of Lysosomal acid glucosylceramidase (Homo sapiens) (P04062 whole entry, looked up): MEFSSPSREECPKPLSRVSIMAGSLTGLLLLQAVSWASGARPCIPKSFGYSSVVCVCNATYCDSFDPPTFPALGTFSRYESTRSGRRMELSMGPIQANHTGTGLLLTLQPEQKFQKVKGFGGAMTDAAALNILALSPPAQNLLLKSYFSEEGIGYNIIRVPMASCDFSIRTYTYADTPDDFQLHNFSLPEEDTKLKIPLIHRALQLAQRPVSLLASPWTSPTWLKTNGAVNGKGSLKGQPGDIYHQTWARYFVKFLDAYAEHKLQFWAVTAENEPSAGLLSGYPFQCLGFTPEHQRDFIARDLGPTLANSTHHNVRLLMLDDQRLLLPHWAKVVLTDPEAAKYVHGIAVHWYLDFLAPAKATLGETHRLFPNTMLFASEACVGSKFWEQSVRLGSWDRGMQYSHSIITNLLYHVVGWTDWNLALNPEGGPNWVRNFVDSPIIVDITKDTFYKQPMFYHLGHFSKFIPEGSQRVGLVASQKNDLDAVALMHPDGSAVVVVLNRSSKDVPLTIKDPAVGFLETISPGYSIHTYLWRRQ
# Method in brief: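 Compounds titrated from 0.6 nM upwards against 0.2 nM enzyme in pH 5.9 citric acid/KH2PO4, taurocholate, tween-20; blue fluorogenic substrate 80 uM, 40 min room temperature, stopped and read Ex 365/Em 440 for AC50.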
# [14] = NFAT Signaling Pathway (AID 444; active means well fitted curve in either direction with a large enough effect, not every such curve was filed as active;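 further: carbachol stimulus at about its EC50 of 1 µM final; on the % scale 0 is the no-effect control and ±100 the full control effect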); conditions: Jurkat NFAT-bla M1, carbachol, beta-lactamase ratio, 5 h; at 7.69 µM (top of the series) unless noted
# Method in brief: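 Jurkat cells with NFAT-driven β-lactamase reporter and co-expressed M1 receptor, stimulated with carbachol (final 1 uM, ~EC50), compound titration, 5 h at 37 °C. CCF4 loaded 1 h at RT; 460/530 nm ratio gave %activity and AC50.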
# [15] = target: Mitogen-activated protein kinase 10 (Mus musculus) (UniProt Q61831); assay: JNK3 AlphaScreen Assay (AID 530; active means well fitted curve in either direction with a large enough effect, not every such curve was filed as active;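 further: kinase came from lysate of stimulated human HepG2 cells; signal reports phosphorylation of biotinylated GST-cJun 1-79 at Ser73 with 10 µM ATP; on the % scale 0 is the no-effect control and ±100 the full control effect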)
# Method in brief: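 qHTS format: compounds tested as titrations against IL-1beta/TNF-alpha-activated HepG2 lysate JNK3 with biotin-GST-cJun substrate and 10 uM ATP at room temperature. Loss of anti-phospho-cJun AlphaScreen signal indicates inhibition.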
# [16] = target: 3',5'-cyclic-AMP phosphodiesterase 4B (Homo sapiens) (UniProt Q07343); assay: qHTS Assay for Inhibitors of PDE-IV (AID 607; active means well fitted activation curve with a large enough effect in the main read-out, with a control signal flat, not every such curve was filed as active; further: % of control where 0% means no effect)
# Chain of 3',5'-cyclic-AMP phosphodiesterase 4B (Homo sapiens) (Q07343 whole entry, looked up): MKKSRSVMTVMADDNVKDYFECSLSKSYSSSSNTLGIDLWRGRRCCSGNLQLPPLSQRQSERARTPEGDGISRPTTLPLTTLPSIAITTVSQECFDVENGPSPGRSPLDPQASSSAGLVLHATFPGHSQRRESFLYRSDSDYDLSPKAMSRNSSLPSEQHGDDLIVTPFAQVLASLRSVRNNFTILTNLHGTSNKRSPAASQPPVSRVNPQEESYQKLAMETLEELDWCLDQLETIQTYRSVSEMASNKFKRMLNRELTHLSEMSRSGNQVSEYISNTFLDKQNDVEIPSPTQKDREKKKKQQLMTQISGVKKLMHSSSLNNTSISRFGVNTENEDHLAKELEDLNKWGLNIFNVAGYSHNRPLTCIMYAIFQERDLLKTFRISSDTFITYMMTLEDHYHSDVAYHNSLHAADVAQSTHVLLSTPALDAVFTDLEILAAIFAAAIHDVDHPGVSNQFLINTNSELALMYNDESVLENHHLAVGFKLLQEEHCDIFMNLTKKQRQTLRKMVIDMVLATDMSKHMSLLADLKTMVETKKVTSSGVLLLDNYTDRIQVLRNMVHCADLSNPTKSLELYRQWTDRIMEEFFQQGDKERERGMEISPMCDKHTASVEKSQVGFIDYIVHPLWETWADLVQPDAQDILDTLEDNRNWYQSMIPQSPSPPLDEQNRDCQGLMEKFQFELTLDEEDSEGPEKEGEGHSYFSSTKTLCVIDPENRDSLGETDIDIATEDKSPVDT
# Method in brief: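 Live HEK293 cells with a modified cyclic nucleotide-gated (CNG) channel report intracellular cAMP via membrane-potential dye fluorescence (ex 535/em 590 nm). Endogenous PDE-IV was targeted. Compounds were tested at up to 22.9 uM final; RO 20-1724 100 uM served as control.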
# [17] = target: Dual specificity protein kinase CLK4 (Homo sapiens) (UniProt Q9HAZ1); assay: qHTS Assay for Inhibitors of CDC-like Kinase 4 (Kinase-Glo Assay) (AID 1770); further: nearly all actives have a fitted effect of over 65% in size; further: potency means the concentration at half of the fitted maximal effect
# Chain of Dual specificity protein kinase CLK4 (Homo sapiens) (Q9HAZ1 whole entry, looked up): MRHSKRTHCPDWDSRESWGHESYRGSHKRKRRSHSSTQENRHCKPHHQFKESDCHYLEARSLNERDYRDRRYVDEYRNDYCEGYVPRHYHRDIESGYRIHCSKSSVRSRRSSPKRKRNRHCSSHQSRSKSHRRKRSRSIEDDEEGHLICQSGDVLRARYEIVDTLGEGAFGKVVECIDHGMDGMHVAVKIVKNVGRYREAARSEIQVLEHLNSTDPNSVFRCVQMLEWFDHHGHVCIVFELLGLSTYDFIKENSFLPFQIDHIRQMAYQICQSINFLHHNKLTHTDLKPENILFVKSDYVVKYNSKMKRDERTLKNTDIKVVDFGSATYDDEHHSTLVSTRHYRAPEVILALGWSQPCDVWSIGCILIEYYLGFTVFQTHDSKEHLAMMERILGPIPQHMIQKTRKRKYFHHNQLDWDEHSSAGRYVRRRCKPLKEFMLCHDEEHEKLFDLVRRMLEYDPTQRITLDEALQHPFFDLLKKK
# Method in brief: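 Clk4 25 nM, RS peptide 100 uM, ATP 1 uM, pH 7.5 Tris, 10 mM MgCl2, 2.5 mM DTT; 4.5 h RT; ATP depletion read by Kinase-Glo luminescence.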
# [18] = target: Dual specificity protein kinase CLK4 (Homo sapiens) (UniProt Q9HAZ1); assay: qHTS Assay for Inhibitors of CDC-like Kinase 4 (ADP-Glo Assay) (AID 1771); further: nearly all actives have a fitted effect of over 70% in size; further: potency means the concentration at half of the fitted maximal effect
# Method in brief: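 Kinase reaction: Clk4 at 25 nM, RS repeat peptide substrate at 100 uM, ATP at 1 uM, 1 hr, room temperature. Product ADP detected as luciferase signal via ADP-Glo.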
# [19] = target: Dual specificity protein kinase CLK4 (Homo sapiens) (UniProt Q9HAZ1); assay: qHTS Assay for Inhibitors of CDC-like Kinase 4 (ADP-FP Assay) (AID 1795); further: nearly all actives have a fitted effect of over 60% in size; further: potency means the concentration at half of the fitted maximal effect
# Method in brief: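 Kinase activity was followed as ADP output, converted from fluorescence polarization with a calibration curve. Reactions ran one hour at low ATP (1 uM) with RS peptide substrate.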
# [20] = measured here: cell count channel max response
# [21] = measured here: lipid channel max response
smiles,measurement,setting,value
NC(=NCc1ccc(Cl)c(Cl)c1)NC(=O)c1nc(Cl)c(N)nc1N,"activity change, negative = inhibition",[1],-11.5% [at 38 µM] (inactive)
same,Potency,[2],10 µM (active)
same,"activity, negative = inhibition",[3],5.12% [at 38 µM] (inactive)
same,Potency,[4],> 46 µM (inactive)
same,Potency,[5],> 46 µM (inactive)
same,Potency,[6],inactive
same,"activity change, negative = inhibition",[7],0.442% (inactive)
same,max response,[7]; [20],-3.02%
same,max response,[7]; [21],-2.51%
CN(C)CCCO[C@H]1C([C@H](O)CO)O[C@@H]2OC(C)(C)O[C@@H]21 (stereo not given in full),"activity change, negative = inhibition",[7],1.15% (inactive)
same,max response,[7]; [20],19.8%
same,max response,[7]; [21],24%
CC(=O)OC1c2c(ccc3ccc(=O)oc23)OC(C)(C)C1OC(=O)CC(C)C (stereo not given),Potency,[8],20 µM (active)
same,Potency,[6],inactive
same,Potency,[9],inactive
same,Potency,[7],25.1 µM (active)
same,max response,[7]; [20],-23.2%
same,max response,[7]; [21],-91.6%
same,Potency,[10],inactive
CCC(=O)OC1CCC2C3CCc4cc(O)ccc4C3CC[C@]12C (stereo not given in full),Potency,[9],inactive
same,outcome,[11],inactive
same,"activity change, negative = inhibition",[7],3.26% (inactive)
same,max response,[7]; [20],9.46%
same,max response,[7]; [21],15.5%
same,Potency,[10],inactive
Nc1c2ccccc2nc2ccccc12 (tested in a mixture with another compound),Potency,[6],inactive
same,Potency,[9],inactive
same,"activity change, negative = inhibition",[7],-15.1% (inactive)
same,max response,[7]; [20],-8%
same,max response,[7]; [21],-17.5%
same,Potency,[12],inactive
same,Potency,[10],inactive
N#CCCn1c(=O)c(-c2cc(F)cc(F)c2)nc2cnc(Oc3ccccc3)nc21,Potency,[13],> 11.4 µM (inactive)
same,"activity change, negative = inhibition",[1],-18% (inactive)
same,Potency,[2],2 µM (active)
same,"activity change, negative = inhibition",[14],1.84% (inactive)
same,"activity, negative = inhibition",[3],-2.23% (inactive)
same,Potency,[4],> 9.22 µM (inactive)
same,Potency,[5],> 46 µM (inactive)
same,Potency,[15],inactive
same,Potency,[16],inactive
same,"activity change, negative = inhibition",[7],7.78% (inactive)
same,max response,[7]; [20],10.8%
same,max response,[7]; [21],17.1%
same,Potency,[17],inactive
same,Potency,[18],inactive
same,Potency,[19],inactive
same,Potency,[12],inactive
COC(=O)[C@@H]1C2CC3c4[nH]c5cc(OC)ccc5c4CCN3CC2C[C@H](OC(=O)c2cc(OC)c(OC)c(OC)c2)C1OC (stereo not given in full),Potency,[6],inactive
same,"activity change, negative = inhibition",[7],-8.88% (inactive)
same,max response,[7]; [20],3.77%
same,max response,[7]; [21],-5.55%
same,Potency,[10],inactive
COc1cccc(-c2ccc3ncnc(NCCc4c[nH]c5ccc(OC)cc45)c3c2)c1,Potency,[13],> 11.4 µM (inactive)
same,Potency,[2],3.98 µM (active)
same,"activity change, negative = inhibition",[14],-6.66% (inactive)
same,Potency,[4],> 46 µM (inactive)
same,Potency,[5],> 46 µM (inactive)
same,Potency,[16],inactive
same,Potency,[8],1.26 µM (active)
same,Potency,[6],inactive
same,"activity change, negative = inhibition",[7],-3.93% (inactive)
same,max response,[7]; [20],-24.6%
same,max response,[7]; [21],-27.9%
same,Potency,[17],5.01 µM (active)
same,Potency,[18],3.98 µM (active)
same,Potency,[19],0.631 µM (active)
same,Potency,[12],inactive
O=c1cnc2cnc(N3CCNCC3)nc2n1C1CC1,Potency,[13],> 11.4 µM (inactive)
same,"activity change, negative = inhibition",[1],-8.15% (inactive)
same,"activity change, negative = inhibition",[14],-1.86% (inactive)
same,"activity, negative = inhibition",[3],-7.26% (inactive)
same,Potency,[4],> 9.22 µM (inactive)
same,Potency,[5],> 46 µM (inactive)
same,Potency,[15],inactive
same,Potency,[16],inactive
same,"activity change, negative = inhibition",[7],0.852% (inactive)
same,max response,[7]; [20],9.12%
same,max response,[7]; [21],7.84%
same,Potency,[17],inactive
same,Potency,[18],inactive
same,Potency,[19],inactive
same,Potency,[12],inactive
CN1CCN(c2ncncc2-c2ccoc2)CC1,Potency,[13],> 11.4 µM (inactive)
same,"activity change, negative = inhibition",[1],-0.0355% (inactive)
same,"activity change, negative = inhibition",[14],-13% (inactive)
same,"activity, negative = inhibition",[3],-4.34% (inactive)
same,Potency,[4],> 46 µM (inactive)
same,Potency,[5],> 46 µM (inactive)
same,Potency,[15],inactive
same,Potency,[16],inactive
same,Potency,[8],7.94 µM (active)
same,Potency,[6],inactive
same,"activity change, negative = inhibition",[7],5.79% (inactive)
same,max response,[7]; [20],23.7%
same,max response,[7]; [21],30.3%
same,Potency,[17],inactive
same,Potency,[18],inactive
same,Potency,[19],inactive
FC(F)(F)c1ccccc1-c1cncnc1NCCN1CCOCC1,Potency,[13],> 11.4 µM (inactive)
same,Potency,[2],2.51 µM (active)
same,"activity, negative = inhibition",[3],-11.6% (inactive)
same,Potency,[4],> 46 µM (inactive)
same,Potency,[5],> 46 µM (inactive)
same,Potency,[15],inactive
same,Potency,[16],inactive
same,Potency,[8],0.794 µM (active)
same,Potency,[6],inactive
same,"activity change, negative = inhibition",[7],-3.84% (inactive)
same,max response,[7]; [20],15.3%
same,max response,[7]; [21],13.3%
same,Potency,[17],inactive
same,Potency,[18],inactive
same,Potency,[19],inactive
same,Potency,[12],inactive
